# High-throughput results deposited in PubChem BioAssay by several laboratories.
# Ba/F3 V617F tox: loss of viability in JAK2V617F-driven Ba/F3 cells. 220,000 tested, 1.1% active. AID 1446. Ba/F3 EpoR-JAK2V617F viability, ATP luminescence. inhibition, % at 5.6 µM;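 active means inhibition above the campaign mean plus 3 SD over all tested compounds, cut at about 24% in these data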;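 further: cytokine-independent growth of Ba/F3 cells driven by EpoR plus mutant JAK2; 0% = DMSO-treated cells and 100% = JAK inhibitor I control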
# aSyn UTR inh: MLPCN primary screen, SNCA 5' untranslated region; alpha-synuclein 5'UTR reporter, inhibitor activity; 300,000 tested, 0.82% active; inhibition, % (tested at 7.5 µM); in the data active means inhibition above about 60%;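 further: H4 neuroglioblastoma cells stably carrying SNCA 5'UTR luciferase fusion; 0% = DMSO wells and 100% = positive control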
# IEC-6 tox: counter-screen for KLF5 inhibitors: cytotoxicity in IEC-6 cells; IEC-6 cytotoxicity, luminescence viability; inhibition, % at 5 µM; 290,000 tested, 0.78% active; AID 1825; in the data active means inhibition above about 22%;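 further: 0% = plate median of test compound wells and 100% = cytotoxic reference compound wells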
# KLF5 inhibitor: kruppel-like factor 5 inhibition; DLD-1 KLF5 promoter-luciferase reporter, luminescence; inhibition, % at 5 µM; 290,000 tested, 0.23% active;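 active means inhibition above a per-plate limit of that plate's mean compound inhibition plus 3 SD, cut at about 60% in these data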;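 further: 0% = DMSO wells and 100% = LY294002 at 200 µM; higher means less KLF5 promoter-driven luciferase light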
# BaF3 tox: parental Ba/F3 viability inhibition as JAK2V617F counter-screen | CellTiter-Glo ATP luminescence | inhibition, % at 5.6 µM | 220,000 tested, 1.1% active;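 active means inhibition above a per-campaign cutoff, the mean inhibition of all tested compounds plus 3 SD, cut at about 27% in these data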;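 further: 0% = DMSO wells and 100% = JAK Inhibitor I control wells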
# APP 5UTR inh: APP translation inhibition | SH-SY5Y APP 5'UTR-luciferase reporter, luminescence | inhibition, % at 2 µM | 190,000 tested, 0.82% active;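 active means inhibition above a set limit, derived from the sample mean plus 3 SD, cut at about 45% in these data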
# Starred values were filed as active, the others as inactive; ? = inconclusive; . = not tested or not shown. Most compounds without a hit are left out; they make up all but 2.2% or so of the library.
SMILES,Ba/F3 V617F tox,aSyn UTR inh,IEC-6 tox,KLF5 inhibitor,BaF3 tox,APP 5UTR inh
COc1cccc(C(=O)Nc2ccc(F)cc2F)c1,4,-114,-2,-65,10,-32
O=S(=O)(NCc1ccncc1)c1ccc(S(=O)(=O)NCC2CCCO2)cc1 (stereo unspecified),25*,8,1,18,28*,4
Cc1ccc(N2C(=O)c3ccccc3C2O)nc1 (stereo unspecified),20,73*,17,-50,26,-113
Cc1ccc2c(c1)C(=O)C(=O)N2CCOc1ccccc1,92*,-50,91*,-38,87*,79*
Cc1ccc(C(=O)c2cccc(N)c2)cc1C,-1,82*,2,-4,7,49*
O=C(Cn1cc(C(F)(F)F)cc(Cl)c1=O)NCc1ccc(F)cc1,.,-81,-7,-47,.,.
COC(=O)c1ccc2nc(Nc3nc4c(F)cc(F)cc4s3)sc2c1,2,-12,10,92*,6,4
Cc1ccc(-c2cc(C(=O)N3CCOCC3)no2)cc1,.,67*,-5,41,.,.
Cn1cnc2c1c(=O)n(Cc1ccc(Cl)cc1Cl)c(=O)n2C,.,6,4,-16,.,.
COc1ccccc1NCCC(=O)O,0,4,-12,-42,-3,.
CC(C)NC(=NCc1ccc(Cl)cc1Cl)Nc1ccccc1,.,7,4,-31,.,.
COc1ccc(C(C(=O)OC(C)CN(C)C)c2ccccc2)cc1 (stereo unspecified),0,2,-1,-24,5,-6
CN1/C(=C/C(=O)C2CC2)C(C)(C)c2ccccc21,-1,.,-3,-7,41*,-16
CCOc1ccc(N=c2cc(-c3ccc(OC)cc3)oc3ccccc23)cc1,5,1,1,-28,71*,4
Cc1cnc(=O)[nH]c1SCc1cccc([N+](=O)[O-])c1,.,8,-5,-2,.,.
O=C(NC(=S)Nc1cccc2cccnc12)c1ccccc1,-5,-43,-2,-14,102*,-8
CC1CCCN(c2ccc([N+](=O)[O-])cc2C(=O)c2ccccc2)C1 (stereo unspecified),77*,84*,45*,42,79*,94*
Cc1cc(C)cc(NC(=O)/C(C#N)=C/c2cn(CC(=O)NCc3ccco3)c3ccccc23)c1,1,111*,0,-33,7,25
COc1ccc(C(=O)C[n+]2cc(-c3ccc(OC)cc3)n3c2CCCC3)cc1,65*,5,5,3,64*,-16
CN(C)CCN(C(=O)/C=C/c1cccs1)c1nc2c(F)cc(F)cc2s1,2,96*,-2,14,7,8
COc1cccc(C2Nc3ccccc3C(=O)N2Cc2ccccc2)c1 (stereo unspecified),.,79*,.,.,.,.
Cc1ccc(NC(=O)CSc2n[nH]c(-c3ccccn3)n2)cc1,.,?,9,40,.,.
Cc1cccc(NC(=O)CCS(=O)(=O)c2ccc(Cl)cc2)c1,.,6,4,-21,.,.
CC(C)Oc1ccccc1C1Nc2ccccc2C(=O)N1c1ccc2c(c1)OCCO2 (stereo unspecified),-3,68*,1,-31,1,-150
CCCOc1ccc(C(=O)CCC(=O)NNC(=O)c2ccncc2)cc1,.,8,2,-16,.,.
SMILES,Ba/F3 V617F tox,aSyn UTR inh,IEC-6 tox,KLF5 inhibitor,BaF3 tox,APP 5UTR inh
Cc1ccc(C)c(NC(=S)NC(NC(=O)N(C)C)C(Cl)(Cl)Cl)c1 (stereo unspecified),-5,-3,2,16,-2,-8
COc1ccccc1-n1c(-c2ccccc2)c[n+]2c1CCc1ccccc1-2,101*,6,24*,20,79*,13
Cc1ccc(C)c(NC(=O)C(Sc2nnc(-c3cccs3)o2)c2ccccc2)c1 (stereo unspecified),89*,.,11,-1,72*,-8
CCc1ccc2nc(Nc3nc(COC)cc(=O)[nH]3)nc(C)c2c1,-2,-2,3,-30,3,9
Cc1ccc(-c2nc(-c3ccccc3)no2)cc1,1,?,-1,-117,4,-132
c1ccc(-c2nnc3n2CCCC3)cc1,1,3,-6,-4,10,1
CCN(C(=O)C(C)OC(=O)CCCNC(=O)c1ccc(Cl)cc1)c1ccccc1 (stereo unspecified),.,4,.,.,.,.
O=C(c1ccc(Cl)nc1)N1CCN(S(=O)(=O)c2ccc(Cl)cc2)CC1,0,3,-2,-29,2,-5
